Here are results for two compounds from PubChem BioAssay AID2284216 (EPA ToxCast).

The source made the active and inactive calls. The calls were made as follows: active = hit-call score of the fitted dose curve at least 0.9, where 1 is the maximum; inactive = score below 0.9.

For this experiment, the target named is rat Peripheral Benzodiazepine Receptor (PBR), Tspo (gene 24230) (UniProt P16257). As to the kind of experiment: ERF_TW_TR_rTSPO: Eurofins (ERF) Radioligand Binding Assay for rat Peripheral Benzodiazepine Receptor (PBR) Antagonism. The method, then: ERF_TW_TR_rTSPO is a biochemical, single-readout assay that uses extracted gene-proteins in a cell-free assay. Measurements were taken 0.25 hour after chemical dosing in a 96-well plate. See PBR Rat Binding (Antagonist Radioligand) Assay, Panlabs.ERF_TW_TR_rTSPO is an assay component calculated from the ERF_TW_TR_rTSPO assay. It is designed to measure radioligand binding using a type of binding reporter as detected by scintillation counting with radiometry technology.Data from the assay component ERF_TW_TR_rTSPO was analyzed at the assay endpoint, ERF_TW_TR_rTSPO, in the positive analysis fitting direction relative to DMSO as the negative control and baseline of activity. Using a type of binding reporter, loss-of-signal activity can be used to understand changes in transporter binding as they relate to gene TSPO. To generalize the intended target to other relatable targets, this assay endpoint is annotated to the transporter intended target family, where the subfamily is cholesterol transporter.
rat Peripheral Benzodiazepine Receptor (PBR), Tspo (gene 24230), sequence (P16257 whole entry, looked up): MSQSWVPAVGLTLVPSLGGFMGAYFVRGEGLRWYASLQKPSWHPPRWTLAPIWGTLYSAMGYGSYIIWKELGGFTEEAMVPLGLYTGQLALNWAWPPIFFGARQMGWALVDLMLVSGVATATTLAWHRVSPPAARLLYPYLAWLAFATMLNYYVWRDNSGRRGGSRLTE
Cells are incubated for 15 minutes at room temprature with [3H]PK 11195 (0.2 nM) as lingand.Test Sample Requirements: Minimum for 1) Screen: 60 ul of 10 mM stock -OR- 1 mg (pre-weighed) for 10uM final testing. . 2) Dose Response: 90 ul of 10 mM stock -OR- 1 mg (pre-weighed) for a top concentration at 10uM. .
The term AC50 denotes the midpoint of the concentration-response curve, whichever way the signal moves. For the compound `O=C(/C=C/c1ccc(O)cc1)CC(=O)/C=C/c1ccc(O)cc1`, the AC50 was 161 nM (active).

Regarding `COc1cc(CCC(=O)CC(=O)CCc2ccc(O)c(OC)c2)ccc1O`, the AC50 is 2550 nM (active).
